Assay outcomes from PubChem.
Only some compounds are listed: those with a hit (about 6.6% of all), similar ones and a draw of the others.
SW480 rereplic: induces DNA re-replication in SW480 colon adenocarcinoma cells; SW480 DNA re-replication, Hoechst DNA content imaging, 48 h; Potency, µM (series often up to 46.1 µM), for inactives: at the top dose re-replication activation, usual class: activators; actives 1.8% (n = 340,000); also: % of control where 0% means no effect; nearly all actives have a fitted effect of over 55% in size
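Quantitative HTS format with DMSO vehicle controls; 48 hr drug incubation at 37 C, then 40 min Hoechst staining and scanning imager measurement at 405 nm excitation.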
KB-3-1 tox: KB-3-1 parental cell cytotoxicity | KB-3-1 viability, CellTiter-Glo ATP luminescence, 72 h | Potency, µM (titrated, usually from 46.1 µM), hits mostly cytotoxic | actives 1.4% (n = 400,000); also: % is scaled to controls: 0 for no effect and ±100 for the full control effect; nearly all actives have a fitted effect of over 60% in size
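Using CellTiter-Glo luminescence, growth of non-resistant KB-3-1 adenocarcinoma cells is assessed 72 h after pin-tool compound addition at 37 °C. Normalized responses across the concentration series yield fitted curves.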
MCF10A rereplic: DNA re-replication induction in MCF 10a cells | MCF 10A DNA re-replication, Hoechst nuclear intensity, 48 h | Potency, µM (series often up to 46.1 µM), without a hit: top-dose activity, positive = re-replication, most hits filed as activators | actives 2.9% (n = 350,000) | AID 624296; also: % of control where 0% means no effect; nearly all actives have a fitted effect of over 50% in size
KB-V1 MDR tox: KB-V1 MDR subline cytotoxicity; KB-V1 MDR cells viability, CellTiter-Glo, 72 h; actives 3.4% (n = 400,000); Potency, µM (highest dose often 46.1 µM), hits mostly cytotoxic; also: % is scaled to controls: 0 for no effect and ±100 for the full control effect; nearly all actives have a fitted effect of over 60% in size
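Following 72 h at 37 degrees C with compound, KB-V1 cell viability was read by CellTiter-Glo luminescence, medium being phenol-red-free DMEM plus 10% FBS; concentration-response parameters came from normalized, curve-fitted qHTS data.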
TSG101-PTAP inh: blocks PTAP/TSG101 interaction to inhibit HIV-1 budding; Q99816; Fluorescence polarization, FITC-PTAP peptide / Tsg101 binding; Potency, µM (titrated, usually from 115 µM), inactives show top-dose activity change, negative = inhibition, actives largely listed as inhibitors; 340,000 tested, under 10 active; active = well fitted inhibition curve with a large enough effect in the main read-out, with a control signal flat, not every such curve was filed as active; inconclusive = small, poorly fitted or top-dose-only effect, or effect the other way, or a change in a side signal; inactive = no such curve, though single readings can be large or run the other way; also: % of control where 0% means no effect
Target sequence (Q99816 whole entry, looked up): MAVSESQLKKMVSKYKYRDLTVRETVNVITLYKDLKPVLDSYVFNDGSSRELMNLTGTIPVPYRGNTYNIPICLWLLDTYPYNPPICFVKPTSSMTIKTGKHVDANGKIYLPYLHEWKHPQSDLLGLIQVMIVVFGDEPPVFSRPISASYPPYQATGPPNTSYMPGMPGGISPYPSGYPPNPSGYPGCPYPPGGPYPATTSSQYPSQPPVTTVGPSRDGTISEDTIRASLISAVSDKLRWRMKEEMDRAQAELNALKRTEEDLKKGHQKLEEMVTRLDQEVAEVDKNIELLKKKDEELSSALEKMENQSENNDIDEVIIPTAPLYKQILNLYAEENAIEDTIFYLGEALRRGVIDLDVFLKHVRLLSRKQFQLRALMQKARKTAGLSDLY
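Fluorescence anisotropy tracks displacement of a FITC-tagged PTAP peptide (50 nM) from the Tsg101 binding domain (10 uM), following a 20 min room-temperature incubation at pH 7.5.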
RGS4 inhibitor: inhibitors of human regulator of G protein signaling 4 | Potency, µM (top dose mostly 114 µM), for the others: at the highest dose activity change, negative = inhibition, actives largely listed as inhibitors | P49798 | Transcreener GDP fluorescence polarization, RGS4-accelerated GTP hydrolysis | actives 0.039% (n = 390,000); also: % is scaled to controls: 0 for no effect and ±100 for the full control effect; nearly all actives have a fitted effect of over 75% in size
Target sequence (P49798 whole entry, looked up): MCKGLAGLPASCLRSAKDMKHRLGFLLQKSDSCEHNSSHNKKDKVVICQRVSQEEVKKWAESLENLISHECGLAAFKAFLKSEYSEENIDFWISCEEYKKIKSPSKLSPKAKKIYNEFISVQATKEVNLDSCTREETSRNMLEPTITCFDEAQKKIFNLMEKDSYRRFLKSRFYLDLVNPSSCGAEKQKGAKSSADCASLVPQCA
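MLSMR compounds (23 nl, pin-transferred) preincubated 10 min at room temperature with a 500nM (2x) first reagent, then RGS4 at 900nM (2x) plus Transcreener GDP mix added; fluorescence polarization (620/688 nm) read before and after 90 min at 30 °C.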
* = called active by the depositor; i = inactive; ? = inconclusive; nt = no result given; ! = repeats disagree; [ ] = another dose, or the depositor's remark. Unless noted, calls follow the shape of the dose curve; as a rule, active = well fitted curve in the direction sought with a large enough effect; inconclusive = small, poorly fitted or top-dose-only effect, or another doubt; inactive = no such curve, though single readings can be large; an effect the other way counts as inactive or inconclusive. Potency is read from the fitted curve at half-maximal effect.

SMILES	SW480 rereplic	KB-3-1 tox	MCF10A rereplic	KB-V1 MDR tox	TSG101-PTAP inh	RGS4 inhibitor
O=C1C[C@H](c2ccccc2Cl)N1S(=O)(=O)c1ccccc1[N+](=O)[O-]	nt	nt	nt	nt	nt	-14%
CC(=O)Nc1nonc1-c1nnc(SCC(=O)Nc2cc(C)ccc2C)n1-c1ccccc1	nt	i	nt	i	nt	-3%
O=C(NCCN1CCOCC1)c1ccc2c(c1)N(Cc1cccc(F)c1)C(=O)c1ccccc1S2	-14%	i	11%	i	-9%	-9%
COc1cccc(C(=O)Nc2ccccc2C(=O)NC2CC2)c1	-4%	i	-29%	i	1%	23%
COc1cccc(/C=C/c2nc3ccccc3nc2/C=C/c2cccc(OC)c2OC)c1OC	nt	?	nt	i	nt	nt
CCN(C1CCCCC1)S(=O)(=O)CCNC(=O)c1ccccc1	-5%	i	-1%	4.1µM*	1%	10%
COc1ccccc1-n1c(C)nc2cc(C(=O)NCCN3CCOCC3)ccc21	3.7µM*	i	-9%	?	1%	4%
COc1ccc(C(=O)Nc2c(Cl)cc(Cl)cc2C(=O)NCc2ccco2)cc1	3%	i	7%	7.3µM*	1%	6%
Cc1ccc(S(=O)(=O)N2CCOCC2)c2nsnc12	-5%	i	1%	i	-2%	1%
CCn1c2ccccc2c2nnc(SCC(=O)Nc3ccccc3OC)nc21	nt	nt	nt	nt	nt	1%
O=[N+]([O-])C(/C=C(/Cl)[N+](=O)[O-])=C(N1CCCCC1)N1CCCCC1	15µM*	i	6%	i	3%	12%
COc1cc2nc(CC(O)c3nc4cc(OC)c(OC)cc4[nH]3)[nH]c2cc1OC (stereo not given)	nt	i	nt	i	nt	nt
O=C(NCC1CCCO1)C1CCN(C2CCN(CCCC3CCCC3)CC2)CC1 (stereo not given)	?	i	16µM*	i	-10%	6%
COc1ccc(C(=O)N/N=C/c2ccc(OC)c(COc3c(F)c(F)cc(F)c3F)c2)cc1	2%	i	?	i	-1%	?
Cc1ccc(S(=O)(=O)C(CNC(=O)c2ccccc2F)c2cccs2)cc1 (stereo not given)	nt	i	nt	i	nt	9%
COCCNc1nc(CSc2ccccc2)nc2sc(C)c(C)c12	0%	i	?	10µM*	-1%	-9%
COc1ccc(/C=N/NC(N)=S)cc1	1%	i	?	?	0%	-33%
CC(=O)c1sc(N/N=C\c2c(O)ccc3ccccc23)nc1C	3.3µM*	?	?	i	10%	?
C[C@H](CO)N1C[C@H](C)[C@H](CN(C)S(=O)(=O)c2cn(C)cn2)Oc2ccc(NC(=O)Nc3ccc(C(F)(F)F)cc3)cc2CC1=O	?	4.1µM*	?	?	nt	-12%
CN1CC=C2C(C#N)=C(N)C(C#N)(C#N)C(c3ccsc3)C2C1 (stereo not given)	-14%	i	-7%	i	-16%	-2%[11.4 µM]
Nc1c(C(=O)N/N=C/c2ccc(F)cc2)oc2nc(-c3ccccc3)cc(-c3ccco3)c12	355%	i	21µM*	i	23%	-19%
CCOP(=O)(OCC)c1nc(-c2ccccc2Cl)oc1N1CCOCC1	-18%	i	?	?	-1%	-12%
Clc1ccc2nc(COc3ccccc3)[nH]c2c1	7.3µM*	?	3.3µM*	i	-4%	-17%
O=S(Cc1ccc(Cl)cc1)CC(O)(c1ccccc1)c1ccccc1 (stereo not given)	-13%	i	0%	i	-2%	11%
CCOC(=O)C1=C(O)C(=O)NC(c2ccccc2)=C(OC2CCCCC2)C1	-1%	?	3%	15µM*	0%	-4%
SMILES	SW480 rereplic	KB-3-1 tox	MCF10A rereplic	KB-V1 MDR tox	TSG101-PTAP inh	RGS4 inhibitor
CCN(CC)S(=O)(=O)c1ccc(Cl)c(C(=O)NCC2CCCO2)c1 (stereo not given)	-8%	i	-2%	i	-6%	2%
COc1cc(OC)c(OC)cc1/C=c1\[nH]c(=O)/c(=C/c2cc(OC)c(OC)cc2OC)[nH]c1=O	nt	?	nt	i	nt	nt
COc1cc(C(=O)Nc2ccc3oc(-c4ccccc4)nc3c2)cc(OC)c1OC	nt	i	nt	8.2µM*	nt	4%
Cc1cc(N2CCN(C)CC2)nc2ccc(NC(=S)NCc3cccs3)cc12	?	i	9.2µM*	i	1%	-42%
CC(=O)Nc1cc(C(=O)N2CCc3ccccc3C2)ccc1Sc1ccc(Cl)cc1	8%	i	23µM*	i	-1%	-1%
CSc1nc(C)cc(OCC(=O)N/N=C/c2ccccc2O)n1	?	5.8µM*	5.2µM*	i	-9%	-21%
CCc1ccc(-c2nc(CN3CCCC(C(=O)N4CCN(c5cc(Cl)ccc5C)CC4)C3)c(C)o2)cc1 (stereo not given)	nt	?	nt	?	nt	11%
CCOC(=O)C1CCN(CC(C)(C)NS(=O)(=O)c2ccc(C)cc2)CC1	-5%	i	0%	i	-7%	-14%
COc1cc(-c2n[nH]c(=S)n2-c2cc(C(F)(F)F)ccc2Cl)cc(OC)c1OC	-95%	i	-50%	13µM*	2%	-40%
Cc1ccc2nsnc2c1NC(=O)c1ccc(-c2cc(Cl)ccc2Cl)o1	13µM*	?	18%	?	-6%	-29%
O=C(C[n+]1ccc(Cl)c2ccc(Cl)cc21)c1ccc(F)cc1	nt	?	nt	i	nt	nt
CCOC(=O)N1CCN(CCC(=O)c2ccc(OC)cc2)CC1	?	i	15µM*	i	0%	-33%
COC(=O)CSC1=C(C#N)C(c2ccc(C)o2)CC(=O)N1 (stereo not given)	5.8µM*	18µM*	?	?	-4%	-13%
CCC(C(=O)N1CCN(c2ccccc2F)CC1)n1nc(C)c2sc3ccccc3c2c1=O (stereo not given)	nt	i	nt	i	nt	-17%
CCC(=O)N(c1nnc(SCC(=O)Nc2ccc(N3CCOCC3)cc2)s1)C1CC1	7%	i	2%	i	-1%	-9%
O=C(NCCN1CCOCC1)c1cc(-c2ccc(Cl)c(Cl)c2)on1	29%	i	-2%	i	-1%	6%
CCN(CC)CCOc1ccc(Br)cc1	-7%	i	-3%	i	0%	25%
CCN1CCN(CC(=O)Nc2cc(S(=O)(=O)N3CCCCC3)ccc2Cl)CC1	-10%	i	?	i	0%	-6%
